SMN2 splice enh: enhancers of SMN2 splice variant expression; hit rate 2.8% among 210,000; HEK293 SMN2-luciferase splicing reporter, luminescence, 30-36 h; Potency, µM (series often up to 46.1 µM), for inactives: at the top dose activity change, positive = activation, usual class: activators; also: % of control where 0% means no effect; nearly all actives have a fitted effect of over 55% in size
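HEK293 cells carry an SMN2 […]–luciferase reporter in which exon 7 inclusion puts luciferase in frame. Cells were plated 10-12 h before compound addition, then incubated 30-36 h at 37C. ONE-Glo luminescence was read; sodium butyrate at 4.5 mM final served as control.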
NPC1 prom act: activates the NPC1 promoter; Huh7 NPC1 promoter luciferase reporter, 24 h; hit rate 2.4% among 320,000; Potency, µM (highest dose often 9.22 µM), for inactives: at the highest dose activation, most hits filed as activators; also: % of control where 0% means no effect; nearly all actives have a fitted effect of over 60% in size
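Luminescence from an NPC1 promoter-driven luciferase reporter in stably transfected Huh7 cells was measured after 24 h compound treatment at 37 °C, followed by 10 min ambient incubation with luciferase detection reagent.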
ELG1 repair inh: ELG1-dependent DNA repair inhibition. HEK293T ELG1-luciferase reporter, luminescence, 16 h; DNA damage induced by 5-fluorouridine. Potency, µM (top dose mostly 46.1 µM), inactives show at the highest dose activity change, negative = inhibition, hits mostly inhibitors. hit rate 2.3% among 330,000. AID 504467; also: % is scaled to controls: 0 for no effect and ±100 for the full control effect; nearly all actives have a fitted effect of over 55% in size
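In this reporter screen, reduction of luminescence relative to DMSO vehicle indicated activity. Compounds and 5-fluorouridine were added together to 2,000 cells per well, incubated for 16 hr at 37 °C, then developed with ONE-Glo.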
ELG1 genotox: induces genotoxicity in HEK293T cells with luciferase-tagged ELG1 | HEK293T ELG1-luciferase reporter, luminescence, 16 h | Potency, µM (highest dose often 46 µM), for inactives: at the highest dose activity change, positive = activation, hits mostly activators | hit rate 1.3% among 330,000 | AID 504466; also: % of control where 0% means no effect; nearly all actives have a fitted effect of over 60% in size
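Genotoxic stress is detected as increased luminescence from luciferase-tagged ELG1 in HEK293T cells, measured with ONE-Glo after a 16 hr treatment at 37 °C.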
FLuc counter: inhibits or activates purified firefly luciferase, miR-21 counter-screen; P08659; purified FLuc, Km substrates, luminescence inhibition; Potency, µM (doses to about 57.5 µM), inactives show at the top dose activity change, negative = inhibition, hits mostly inhibitors; hit rate 6.9% among 360,000;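 also: plate controls were vehicle for no effect and reference inhibitor for full effect; nearly all actives have a fitted effect of over 55% in size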
Target sequence (P08659 whole entry, looked up): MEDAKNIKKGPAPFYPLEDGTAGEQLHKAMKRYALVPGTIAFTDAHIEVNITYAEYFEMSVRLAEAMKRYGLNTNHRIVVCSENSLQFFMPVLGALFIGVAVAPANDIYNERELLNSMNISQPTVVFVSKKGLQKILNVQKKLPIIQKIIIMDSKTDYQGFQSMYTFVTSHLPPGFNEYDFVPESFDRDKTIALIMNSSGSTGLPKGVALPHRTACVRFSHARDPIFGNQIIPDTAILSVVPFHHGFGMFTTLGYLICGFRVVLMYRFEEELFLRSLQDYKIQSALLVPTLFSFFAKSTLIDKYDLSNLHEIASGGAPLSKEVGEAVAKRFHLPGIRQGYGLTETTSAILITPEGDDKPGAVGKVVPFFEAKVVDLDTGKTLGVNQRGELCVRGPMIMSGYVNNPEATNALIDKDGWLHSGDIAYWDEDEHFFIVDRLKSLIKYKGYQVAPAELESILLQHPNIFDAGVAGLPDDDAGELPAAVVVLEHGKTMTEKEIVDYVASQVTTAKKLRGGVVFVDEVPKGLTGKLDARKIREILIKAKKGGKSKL
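Purified P. pyralis luciferase (10nM final) with 10uM D-luciferin and 10uM ATP (Km levels) in 50mM Tris acetate pH 7.5, 10mM Mg acetate, 0.01% Tween-20, 0.05% BSA; qHTS 6-point titration, ~60 µM downward; luminescence read.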
Rab9 prom act: activators of Rab9 promoter. Potency, µM (titrated, usually from 9.22 µM), without a hit: at the top dose activation, negative = inhibition, actives largely listed as activators. Huh7 Rab9 promoter-luciferase reporter, luminescence, 24 h. hit rate 2.8% among 320,000; also: % of control where 0% means no effect; nearly all actives have a fitted effect of over 60% in size
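Luminescence from Amplite-detected luciferase (10 minutes, ambient) reports Rab9 promoter activation. Before that, stable Rab9-luciferase Huh7 cells (1500/well, reduced-serum OP-MEM I plus 10% FBS) were exposed to compound for 24 hours at 37C.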
* marks the source's active call; other numbers are inactive results; ? = inconclusive; · = no result given. Most compounds without a hit are left out; they make up all but 9.2% or so of the library. Calls follow the shape of the dose curve; as a rule, active = well fitted curve in the direction sought with a large enough effect; inconclusive = small, poorly fitted or top-dose-only effect, or another doubt; inactive = no such curve, though single readings can be large; an effect the other way counts as inactive or inconclusive. Potency is read from the fitted curve at half-maximal effect.

SMILES	SMN2 splice enh	NPC1 prom act	ELG1 repair inh	ELG1 genotox	FLuc counter	Rab9 prom act
CC(C)(C)OC(=O)NCCC(=O)N/N=C/c1ccc2nccnc2c1	·	-3%	2%	0%	-6%	-3%
CC1=C(C(=O)Nc2cccc(C(F)(F)F)c2)C2(CCN(C(C)C)CC2)OC1=O	·	·	·	·	1%	·
CN1C(=O)/C(=C2\SC(N)=NC2=O)c2ccccc21	-24%	-4%	-5%	7%	2%	-3%
COc1cc(/C(C)=N/Nc2ccc(C(=O)O)cc2)cc(OC)c1OC	16µM*	?	?	?	?	?
COc1ccc(-c2ccc(-c3nnn(CC(=O)N4CCOCC4)n3)cc2)cc1	?	3.2µM*	?	?	0.38µM*	2.8µM*
C=CCNC(=O)c1cc(-c2cccs2)on1	·	·	·	·	13µM*	·
Cc1c(C(=O)NCc2cccc(Cl)c2)sc2nc[nH]c(=O)c12	·	·	·	·	-9%	·
COc1ccc(-c2c(C)nn3c(N4CCOCC4)cc(C)nc23)cc1OC	·	-5%	16µM*	-8%	-1%	-4%
CCCC(=O)NC(=S)Nc1sc2c(c1C(N)=O)CCC2	?	12%	?	10%	4.3µM*	20%
COc1ccccc1NC(=O)CCN1CCCCC1	0%	·	·	·	0%	·
S=C(NC1CCCCC1)N(CCc1nc2ccccc2[nH]1)C1CCCC1	-61%	-4%	23µM*	-5%	5%	-6%
O=C(Nc1ccc(OC(F)(F)F)cc1)N1CCN(c2ccnc3cc(Cl)ccc23)CC1	·	-1%	18µM*	-15%	3%	-9%
CCCCCCn1ccc(=N)cc1	-65%	-28%	3.7µM*	-14%	1%	-23%
CCOc1ccc(C(=O)NCC(=O)Nc2ncccc2C)cc1OCC	·	-3%	10%	26%	3%	1%
Cc1[nH]c2ccccc2c1/C=N/Nc1nncn1N	20%	6%	?	?	2.1µM*	?
COc1ccccc1C(=O)COC(=O)Cc1ccccc1F	·	·	?	9%	·	·
C=CCn1cnc2c(c1=O)c1nc3ccccc3nc1n2/N=C/c1cc(OC)c(OC)c(OC)c1	4%	5%	5.8µM*	-7%	-2%	3%
Cc1ccccc1CN1C(=O)c2ccccc2S1(=O)=O	·	24%	-3%	-6%	4%	3%
COc1ccc(Nc2ncnc3sccc23)cc1	·	?	?	14%	24µM*	?
O=C(CCCN1C(=O)S/C(=C\C=C\c2ccccc2)C1=O)Nc1ccc(O)cc1	·	?	?	?	?	24%
COc1ccc(-c2cn3nc(N4CCCC(C(=O)Nc5ccc(C)c(C)c5)C4)sc3n2)cc1 (stereo not given)	·	·	·	·	-17%	·
Cc1ccc(S(=O)(=O)Nc2ccc(C(=O)N3CCOCC3)cc2)cc1	·	-5%	-1%	1%	-1%	0%
COC(=O)C1CCN(C(=O)/C=C/c2ccc3c(c2)OCO3)CC1	·	0.79µM*	?	?	?	1.3µM*
COc1ccc(N/C=C\C(=O)c2ccc(Br)cc2)cc1OC	?	?	?	15%	?	?
CCN1CCN(CCCNC(=O)C2CCN(c3nnc(-n4c(C)ccc4C)s3)CC2)CC1	·	-6%	?	13%	0%	-5%
O=C(Nc1nccs1)c1ccc2c(c1)OCO2	·	2.2µM*	?	?	6µM*	1.6µM*
COc1ccc2c(c1)CCc1c(C(=O)Nc3ccc(OC)cc3OC)noc1-2	8%	·	·	·	-6%	·
COC(=O)c1c(NC(=O)c2cc3ccccc3c(=O)o2)sc2c1CCCC2	1%	·	·	·	0%	·
COC(=O)c1c(NC(=O)CN2CCC3(O)CCCCC3C2c2ccc(F)cc2)sc(C)c1C (stereo not given)	-14%	1%	-11%	-2%	-1%	-5%

Source: PubChem BioAssay (National Center for Advancing Translational Sciences (NCATS))
